IL2 activator = qHTS of IL-2 Activators | activation, % (series mostly up to about 46 µM) | AID 652025, 2013 | actives 0.065% (n = 360,000) | IL-2 activation reporter assay, cell-based qHTS; stimulated with anti-CD3/CD4/CD28 beads; in transgenic mouse T cells; in the data active = activation above about 50%; inconclusive = mostly about 30% to 49%
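Readout is EGFP and DsRed signal by fluorescent plate cytometry after 18 h at 37 degrees C. Transgenic mouse T cells (750/well) received compound for 60 min before bead stimulation (anti-CD3, anti-CD4, anti-CD28); memory T cells served as non-tolerant control.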
A-T KAP1 phos = qHTS Assay for Identifying a Potential Treatment of Ataxia-Telangiectasia. F2112 A-T fibroblasts, KAP-1 phosphorylation AlphaLISA; neocarzinostatin DNA damage 30 min before lysis. Potency, µM (highest dose often 57.5 µM), most hits filed as activators. AID 485349, 2010. actives 0.19% (n = 320,000); also: nearly all actives have a fitted effect of over 45% in size
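hTERT-immortalized A-T patient fibroblasts (F2112), 500 cells/well in OPTI-MEM, 1% FBS, got compounds for 60 min, then NCS for 30 min at 37C. Lysates were then assayed for phospho-KAP-1 by AlphaLISA (anti-pKAP1 donor, anti-KAP1 acceptor beads), 6 hr at 25C.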
Integrin act MD = qHTS for Activators of Integrin-Mediated Alleviation for Muscular Dystrophy | alpha7betagal myoblasts, beta-gal FDG fluorescence, 48 h | Potency, µM (highest dose often 38.3 µM), actives largely listed as activators | actives 0.064% (n = 350,000) | AID 624291, 2012; also: nearly all actives have a fitted effect of over 60% in size
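alpha7betagal+/- myoblasts (passage 13, 250/well) treated 48 h at 37C with compounds at 1:260 dilution of DMSO stock. Lysed, then beta-galactosidase activity read as FDG fluorescence (ex 480/em 540) after 30 min, with pre-read for autofluorescence.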
PKM2 act = qHTS Assay for Activators of Human Muscle isoform 2 Pyruvate Kinase | Pyruvate kinase PKM (Homo sapiens), P14618 | purified PKM2, Kinase-Glo ATP luminescence, activation; response scale: 0% is enzyme alone, no compound | Potency, µM (doses to about 57.5 µM), hits mostly activators | actives 0.34% (n = 260,000); also: nearly all actives have a fitted effect of over 55% in size
Target sequence (P14618 whole entry, looked up, canonical isoform): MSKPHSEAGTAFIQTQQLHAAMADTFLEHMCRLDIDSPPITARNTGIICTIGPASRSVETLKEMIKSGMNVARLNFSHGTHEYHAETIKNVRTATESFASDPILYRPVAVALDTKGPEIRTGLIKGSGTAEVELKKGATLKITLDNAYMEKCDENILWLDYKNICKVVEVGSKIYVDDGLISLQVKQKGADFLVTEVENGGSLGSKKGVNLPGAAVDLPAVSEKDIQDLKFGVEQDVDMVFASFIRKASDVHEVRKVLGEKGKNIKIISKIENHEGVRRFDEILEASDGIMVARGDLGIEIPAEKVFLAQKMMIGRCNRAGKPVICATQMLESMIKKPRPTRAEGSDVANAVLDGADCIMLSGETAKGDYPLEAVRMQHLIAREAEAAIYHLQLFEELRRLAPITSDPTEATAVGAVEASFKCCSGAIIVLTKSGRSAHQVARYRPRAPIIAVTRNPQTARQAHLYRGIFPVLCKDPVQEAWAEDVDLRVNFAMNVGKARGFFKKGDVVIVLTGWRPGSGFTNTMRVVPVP
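Kinase-Glo luminescence reports ATP generated from ADP (0.1 mM) and PEP (0.5 mM) by purified hPK-M2 after 1 h at room temperature, pH 7.2 imidazole buffer; intermediate enzyme activity allows detecting inhibitors and activators.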
TCR activator = Activators of T cell receptors: qHTS campaign; Potency, µM (doses to about 9.22 µM), hits mostly activators; 330,000 tested, under 10 active; primary human leukocytes, anti-CD3, IL-2 HTRF, 48 h
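Activity was scored as IL-2 release from primary human leukocytes given only a TCR signal (a-CD3 beads) plus compound for 48 hr. Detection used a two-antibody HTRF format read at 665nm.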
Tb PFK inh-1 = qHTS Assay to Find Inhibitors of T. brucei phosphofructokinase. ATP-dependent 6-phosphofructokinase (Trypanosoma brucei brucei), O15648. T. brucei PFK, ADP-Glo luminescence. Potency, µM (titrated, usually from 57.5 µM), usual class: inhibitors. actives 0.17% (n = 330,000). AID 485367, 2010; also: nearly all actives have a fitted effect of over 60% in size
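Activity is normalized to no-enzyme wells (full inhibition) and 1.25 nM enzyme wells (no inhibition). Reaction: 0.5 mM F6P, 0.1 mM ATP, 45 min RT, ADP-Glo luminescence; concentration-response curves fitted and classed by quality.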
HeLa tox = Secondary assay for Activators of Human Pyruvate Kinase M2 isoform - Cell Titer Glo cytotoxicity assay | shares compounds with PKM2 act | HeLa viability, CellTiter-Glo ATP luminescence, 24 h | activity change, negative = cytotoxicity, % at 57.5 µM | 230 tested, under 10 active | AID 1898, 2009
Tb PFK KinaseGlo = Tb PFK orthogonal confirmatory assay using ATP depletion (Kinase-Glo Plus) as an alternative measure of Tb PFK activity: Hit Validation; shares compounds with Tb PFK inh-1; Tb PFK enzyme, ATP depletion, Kinase-Glo Plus luminescence; Potency, µM (doses to about 57.5 µM); actives 47% (n = 1,100); AID 504636, 2011; calls by dose curve; also: nearly all actives have a fitted effect of over 60% in size
Tb PFK inh-2 = Inhibitors of T. brucei phosphofructokinase: Hit Validation; shares compounds with Tb PFK inh-1; Potency, µM (series often up to 57.5 µM), hits mostly inhibitors; actives 41% (n = 1,100); AID 504637, 2011; purified T. brucei PFK, ADP-Glo luminescence, 45 min; also: nearly all actives have a fitted effect of over 60% in size
A number is an active result; n = inactive; u = inconclusive; x = not tested or not shown. Sampled rows, rich in hits. Any-hit rate of the full collection: about 0.69%. Unless noted, calls follow the shape of the dose curve; as a rule, active = well fitted curve in the direction sought with a large enough effect; inconclusive = small, poorly fitted or top-dose-only effect, or another doubt; inactive = no such curve, though single readings can be large; an effect the other way counts as inactive or inconclusive.

SMILES	IL2 activator	A-T KAP1 phos	Integrin act MD	PKM2 act	TCR activator	Tb PFK inh-1	Tb PFK KinaseGlo	Tb PFK inh-2	others
CN1CCN(C(=S)c2ccc(Br)cc2)CC1	n	n	n	n	n	u	12µM	13µM
CCOC(=O)[C@]12Cc3cc(C)ccc3[C@H]1N(C1CCCCC1)C(=O)c1cc(OC)ccc12	n	x	x	x	x	x	x	x
Cc1ccc(NC(=O)CN2C(=O)N/C(=C/c3cccn3-c3ccc(C(=O)O)cc3)C2=O)cc1	n	n	n	n	n	u	1.69µM	u
Cc1occc(=O)c1OC(=O)Nc1ccc(Cl)c(Cl)c1	n	u	n	n	n	30µM	u	u
COc1cc2c(cc1OC)C13CCN4CC5CCOC6CC(=O)N2C1C6C5CC43 (stereo unspecified)	n	x	n	x	n	x	x	x
Cc1ccc(-n2c(O)c(C=Nc3ccc(S(N)(=O)=O)cc3)c(=O)[nH]c2=O)cc1	n	n	n	n	x	n	x	x
Cc1ccc(-c2cc(C(=O)Nc3nccs3)c3ccccc3n2)o1	n	n	n	u	n	30µM	21µM	u
C[N+](C)(C)CC#CCOC(=O)Nc1cccc(Cl)c1	n	x	x	x	n	x	x	x
COc1cccc(N2CCN(Cc3cccc(Cl)c3)CC2)c1	n	n	n	n	n	n	x	x
COc1ccc(-n2sc3ccc(F)cc3c2=O)cc1	n	n	n	x	n	6.7µM	u	u
Cc1ccc(C(=O)Nc2ccc(Cl)cc2C(=O)c2ccccc2)cc1	n	x	n	x	n	x	x	x
COc1cc(C(=S)N2CCN(c3ccccc3Cl)CC2)cc(O)c1O	n	n	n	3.5µM	n	u	u	u
Cc1ccc(-c2ccc(/C=N/N=C3/NC(=O)C(CC(=O)O)S3)o2)c([N+](=O)[O-])c1 (stereo unspecified)	n	n	n	n	n	u	n	u
Cc1ccc(C)c(-n2sc3ccc(F)cc3c2=O)c1	n	n	n	x	n	3µM	19µM	17µM
Cc1cc(-c2nc3c4c5c(sc4[nH]c(=O)n3n2)CCC5)c(C)o1	n	n	n	n	n	u	n	n
O=C(O)CCCCC1SCC2NC(=O)NC21 (stereo unspecified)	n	n	n	n	n	n	x	x
CCCN1C(=O)S/C(=C/c2ccc(N3CCOCC3)o2)C1=O	n	n	n	1µM	n	u	n	n	HeLa tox=n
O=C(NCc1cccnc1)C(=O)NCC1OCCN1S(=O)(=O)c1ccc(F)cc1 (stereo unspecified)	n	n	n	n	n	u	u	n
CCN1C(=O)C(=C2C=C(C)N(Cc3ccco3)C(C)=C2)C(=O)N(CC)C1=S	n	n	u	n	n	n	x	x
CC(=O)NCCc1c[nH]c2ccccc12	n	n	n	n	n	n	x	x
NC(=O)c1ccsc1NC(=O)COC(=O)Cc1ccccc1	n	n	n	x	x	u	x	x
C[C@H](NC(=O)CCC(=O)N1C[C@H]2C[C@H](C1)c1cccc(=O)n1C2)c1ccccc1	n	n	n	n	n	n	x	x
CN1CCN(C(=S)c2ccc(N(C)C)cc2)CC1	n	n	n	n	n	u	12µM	27µM
c1ccc2c(CN3CCCCCCC3)c[nH]c2c1	n	n	n	n	n	n	x	x
O=c1cc(-c2ccc(O)c(O)c2)oc2cc(O[C@@H]3O[C@H](CO)[C@@H](O)[C@H](O)[C@H]3O)cc(O)c12	n	n	n	x	n	u	u	u
SMILES	IL2 activator	A-T KAP1 phos	Integrin act MD	PKM2 act	TCR activator	Tb PFK inh-1	Tb PFK KinaseGlo	Tb PFK inh-2	others
C=CCN1C(=O)NC(=O)/C(=C\c2ccc(-c3ccccc3[N+](=O)[O-])o2)C1=O	n	n	n	n	n	n	x	x
C=CCSC1=N/C(=C\c2cc(OC)c3c(c2)OCO3)C(=O)S1	n	n	n	n	n	u	x	x
O=C1C=CC(=O)C2C1C1(Cl)C(Cl)=C(Cl)C2(Cl)C1(Cl)Cl (stereo unspecified)	n	x	n	x	n	x	x	x
Cc1[nH]c2ccccc2c1C(=O)CN1C(=O)C(=O)N(Cc2ccco2)C1=O	n	n	n	n	n	u	n	u
O=C(Cc1ccc(Br)cc1)Nc1ccc(S(=O)(=O)N2CCCC2)cc1	x	n	x	n	x	19µM	10.7µM	21.3µM
CC(=O)N(C)Cc1ccc(C(=O)CCl)cc1	n	n	n	n	n	u	2.39µM	3.01µM
O=C(C[n+]1ccccc1)c1ccc(Cl)cc1	n	n	u	x	n	n	x	x
CCOc1ccccc1NC(=O)COc1coc(CN2CCc3ccccc32)cc1=O	n	n	n	x	n	u	n	n
Cn1cc(C(O)CN2CCCCC2)c2ccccc21 (stereo unspecified)	n	n	n	n	n	n	x	x
COc1ccccc1N1CCN(Cc2ccccc2Cl)CC1	n	n	n	n	n	n	x	x
O=C(O)CCc1nn2cc(-c3ccccc3)nc2[nH]c1=O	n	n	n	n	n	u	n	n
COC(=O)C1=C(c2ccc(F)cc2OCc2ccccc2)C[C@@H]2CC[C@H]1N2C(=O)NCCN1CCOCC1	n	n	n	x	n	n	x	x
C[C@]12CCC3C(CC[C@H]4C[C@H](O)CC[C@]34C)C1[C@@H](O)[C@@H](O)[C@@H]2O (stereo partly specified)	n	n	n	x	n	n	x	x
Clc1ccc(CN2C3=NCCN3c3ccccc32)cc1	n	n	n	n	n	24µM	21µM	27µM
Cc1oc(=O)c(NC(=O)c2ccc(Cl)cc2)cc1C(=O)c1ccccc1	n	n	n	6.31µM	n	16.9µM	n	n	HeLa tox=n
O=C(Nc1ccc2c(c1)OCO2)c1cccc2c1C(=O)N(Cc1cccnc1)C2	n	n	n	n	n	u	u	u
COc1ccc(C/C(=N\OC(C)=O)c2ccc(OC)cc2)cc1	n	n	n	n	n	n	x	x
Cc1c(C(=O)NCCC2=CCCCC2)oc2ccc(S(=O)(=O)N3CCC4(CC3)OCCO4)cc12	n	n	n	n	n	n	x	x

Source: PubChem BioAssay (National Center for Advancing Translational Sciences (NCATS))
